Hits are enriched below; roughly 9.2% of the tested compounds scored in any of these assays.
KDM4E inh – inhibitors of human JMJD2E histone demethylase | B2RXH2 | JMJD2E catalytic domain, FDH-coupled NADH fluorescence (FDH is formaldehyde dehydrogenase) | Potency, µM (top dose mostly 57.1 µM), usual class: inhibitors | 230,000 tested, 1.6% active | AID 2147; note: nearly all actives have a fitted effect of over 50% in size
Target sequence (B2RXH2 1-337 limits assumed): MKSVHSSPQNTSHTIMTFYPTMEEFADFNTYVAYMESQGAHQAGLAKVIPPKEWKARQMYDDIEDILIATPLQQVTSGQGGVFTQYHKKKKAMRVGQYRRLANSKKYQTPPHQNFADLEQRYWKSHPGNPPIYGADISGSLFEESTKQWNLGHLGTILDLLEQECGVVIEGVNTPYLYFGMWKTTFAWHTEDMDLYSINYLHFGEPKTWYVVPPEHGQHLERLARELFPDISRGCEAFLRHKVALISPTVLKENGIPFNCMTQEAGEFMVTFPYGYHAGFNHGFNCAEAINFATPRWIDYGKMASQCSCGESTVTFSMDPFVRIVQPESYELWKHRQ
Lamin A splicing – changes lamin A minigene splicing in HeLa cells; HeLa LMNA splicing GFP/RFP minigene ratio, 48 h; Potency, µM (highest dose often 46.1 µM), hits mostly inhibitors; 200,000 tested, 0.01% active; AID 1487; active = well fitted inhibition curve with a large enough effect in the signal ratio, with a control signal flat, not every such curve was filed as active; inconclusive = small, poorly fitted or top-dose-only effect, or effect the other way, or a change in a side signal; the % refers to the signal ratio
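S3 HeLa stable clones carrying a lamin A-EGFP splicing minigene plus DsRed2 were seeded at 600 cells/well in Opti-MEM with 2% FBS, pin-dosed and incubated 48 h at 37°C. Acumen cytometry (488 nm) gave the GFP/RFP total-intensity ratio.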
HTT cytoprotect – protects HTT-Q103 PC12 cells, measured by ATP | PC12 HTT-Q103 induced, cytoprotection, ATP luminescence, 40 h | Potency, µM (series often up to 56.4 µM), actives largely listed as activators | 230,000 tested, 0.14% active | AID 1471; active = well fitted curve in the direction sought with a large enough effect; inconclusive = small, poorly fitted or top-dose-only effect, or another doubt; inactive = no such curve, though single readings can be large; an effect the other way counts as inactive or inconclusive; note: nearly all actives have a fitted effect of over 45% in size
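PC12 cells stably carrying ecdysone-inducible Htt exon 1 (Q103)–GFP were induced with 100 nM tebufenozide (final) alongside library compounds in a dose series. Cytoprotection was scored as retained ATP by ATPlite luminescence.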
HTT aggregate – reduces HttQ103-GFP aggregates in PC12 cells | Potency, µM (series often up to 46.1 µM), most hits filed as inhibitors | PC12 HttQ103-GFP aggregates, Acumen cytometry, 40 h | 220,000 tested, 1.1% active; active = well fitted curve in the direction sought with a large enough effect; inconclusive = small, poorly fitted or top-dose-only effect, or another doubt; inactive = no such curve, though single readings can be large; an effect the other way counts as inactive or inconclusive; note: nearly all actives have a fitted effect of over 60% in size
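Quantitative HTS on tebufenozide-induced (100 nM) PC12 cells stably expressing polyQ103 Huntingtin exon 1–GFP. Reduction of bright GFP aggregates, detected by laser scanning cytometry after lysis, identified actives across the titration.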
ALDH1A1 inh – blocks purified human ALDH1A1 activity. P00352. Purified ALDH1A1, NADH fluorescence, propionaldehyde substrate. Potency, µM (top dose mostly 75.3 µM), hits mostly inhibitors. 220,000 tested, 7.3% active. AID 1030
HPGD block – blocks human HPGD enzyme activity | AID 894 | purified HPGD, NADH fluorescence kinetic, PGE2 substrate | 150,000 tested, 4.3% active | Potency, µM, most hits filed as inhibitors | P15428
Target sequence (P15428 whole entry, looked up): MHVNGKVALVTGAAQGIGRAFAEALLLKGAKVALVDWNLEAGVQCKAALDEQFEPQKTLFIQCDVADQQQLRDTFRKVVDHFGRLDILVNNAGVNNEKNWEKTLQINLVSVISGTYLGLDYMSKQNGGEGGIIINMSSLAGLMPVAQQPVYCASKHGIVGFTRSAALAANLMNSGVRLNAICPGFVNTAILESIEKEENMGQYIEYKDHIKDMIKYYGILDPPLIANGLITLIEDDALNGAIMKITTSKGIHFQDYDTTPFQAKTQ
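20 nM HPGD preincubated 15 min at room temperature with compound in 50 mM Tris-HCl pH 8, 0.01% Tween 20. Started with 1 mM NAD+ and 30 uM prostaglandin E2; NADH fluorescence (360/450 nm) read 5 times over 30-s intervals, last minus first.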
Numbers stand for hits; ! = a repeat was not active; [ ] = dose if it differs, or a comment. Unless noted, calls come from the whole dose curve; as a rule, active = well fitted inhibition curve with a large enough effect (not every such curve was filed as active); inconclusive = small, poorly fitted or top-dose-only effect, or another doubt; inactive = no such curve, though single readings can be large or run the other way.

Screening CC(=O)Nc1ccc(S(=O)(=O)n2nc(-c3ccc(C)cc3)nc2N)cc1 returned KDM4E inh inactive, Lamin A splicing inconclusive, HTT cytoprotect inactive, HTT aggregate inactive, ALDH1A1 inh inactive and HPGD block 6.3µM.
For Cc1nn(CCc2n[nH]c(=S)n2C)c(C)c1Br the results were KDM4E inh inactive, Lamin A splicing inactive, HTT cytoprotect inactive, HTT aggregate inactive, ALDH1A1 inh inactive and HPGD block inactive.
Screening COC(=O)C(Cc1ccccc1)NC(=O)c1cccc(S(=O)(=O)N(C)C)c1 (stereo unspecified) returned KDM4E inh inactive, Lamin A splicing inactive, HTT cytoprotect inactive, HTT aggregate inactive and ALDH1A1 inh inconclusive.
For O=C1c2ccccc2C(=O)C1(O)O the results were HTT cytoprotect inactive, ALDH1A1 inh 1.19µM and HPGD block inactive.
CCOC(=O)c1c2c(n3ccccc13)C(=O)c1ccccc1C2=O was read as HTT cytoprotect inactive[10 µM], ALDH1A1 inh inconclusive and HPGD block inactive.
Screening Cc1ccc2c(C(=O)CN3CCCCC3CCO)c(C)[nH]c2c1 (stereo unspecified) returned KDM4E inh inactive, Lamin A splicing inactive, HTT cytoprotect inactive[0.074 µM], HTT aggregate inactive[9.22 µM], ALDH1A1 inh inconclusive and HPGD block inactive.
`Cc1ccc2nc(-c3ccc(NC(=O)c4ccco4)cc3)[nH]c2c1` gave KDM4E inh inconclusive, Lamin A splicing inactive, HTT cytoprotect inactive[10 µM], HTT aggregate inactive, ALDH1A1 inh inconclusive and HPGD block inconclusive.
Screening COC(=O)C1=C2SC(C)C(=O)N2C(N)=C(C#N)C1c1ccc(OC)c(OC)c1 (stereo unspecified) returned KDM4E inh inactive, Lamin A splicing inconclusive, HTT cytoprotect inactive, HTT aggregate inactive, ALDH1A1 inh 13µM and HPGD block inconclusive.
`O=C1CC(N2CCN(Cc3ccc4c(c3)OCO4)CC2)C(=O)N1c1ccccc1` (stereo unspecified) gave KDM4E inh inactive, Lamin A splicing inactive, HTT cytoprotect inactive[1.9 µM], HTT aggregate inactive, ALDH1A1 inh 16µM and HPGD block inactive.
`Oc1ccc(Nc2nc(-c3ccc(Cl)cc3)cs2)cc1` gave KDM4E inh inactive, HTT cytoprotect inactive, ALDH1A1 inh inactive and HPGD block inactive.
CC(C)(C)NC(=O)c1ccc2nccnc2c1 was read as KDM4E inh inactive, Lamin A splicing inactive, HTT cytoprotect inactive[10 µM], HTT aggregate inactive, ALDH1A1 inh inactive and HPGD block inactive.
COC(=O)COc1ccc(NS(=O)(=O)c2cccc([N+](=O)[O-])c2)cc1 was read as KDM4E inh inactive, HTT cytoprotect inactive, HTT aggregate inactive and ALDH1A1 inh inconclusive.
N#Cc1c(NC(=O)c2cc(C3CC3)on2)sc2c1CCC2 was read as KDM4E inh inactive, Lamin A splicing inconclusive, HTT cytoprotect inactive, HTT aggregate inactive, ALDH1A1 inh inconclusive and HPGD block inactive.
CC1CC(C)(C)N2C(=O)C(=C(C#N)C#N)c3cccc1c32 (stereo unspecified) was read as KDM4E inh inactive, HTT cytoprotect inactive[10 µM] and HTT aggregate inactive[9.22 µM].
For Cc1cccc(C)c1N(Cc1ccccc1F)S(C)(=O)=O the results were KDM4E inh inactive, HTT cytoprotect inactive, HTT aggregate inactive and ALDH1A1 inh inactive.
`NC1=NC(=O)CC(C(=O)NCCc2ccccc2)S1` (stereo unspecified) gave KDM4E inh inactive, Lamin A splicing inactive, HTT cytoprotect inactive[10 µM], HTT aggregate inactive, ALDH1A1 inh 12.6µM and HPGD block inactive.
For Cc1cc(C)c(O)c(N)c1 the results were KDM4E inh 16µM, Lamin A splicing inconclusive, HTT cytoprotect inactive[10 µM], HTT aggregate inactive[9.22 µM] and ALDH1A1 inh 25µM.
`CCOC(=O)CSc1nc2ccccc2c(=O)n1CC(C)C` gave KDM4E inh inactive, HTT cytoprotect inactive[10 µM], HTT aggregate inactive[9.22 µM] and ALDH1A1 inh inconclusive.
CCC(CC)c1nnc(NC(=O)c2ccc(N3CCCCC3)c([N+](=O)[O-])c2)s1 was read as KDM4E inh inactive, Lamin A splicing inactive, HTT cytoprotect inactive[10 µM], HTT aggregate inactive, ALDH1A1 inh 0.79µM and HPGD block inactive.
Cc1ccc(NCc2nnc(SCc3ccc(C#N)cc3)n2Cc2ccco2)c(C)c1 was read as KDM4E inh inactive, Lamin A splicing inactive, HTT cytoprotect inactive[10 µM], HTT aggregate inactive, ALDH1A1 inh inactive and HPGD block inactive.
For Cn1cccc1C(=O)N1CCC2(CCCN(c3ncccn3)C2)CC1 the results were HTT cytoprotect inactive, ALDH1A1 inh inactive and HPGD block inactive.
`Cc1ccc(O)c(C2=NOC(O)(C(F)(F)F)C2)c1` (stereo unspecified) gave KDM4E inh inactive, Lamin A splicing inactive, HTT cytoprotect inactive, HTT aggregate inactive, ALDH1A1 inh inactive and HPGD block 14µM.
Screening CCC1C/C(=C\c2cccnc2)C(=O)/C(=C/c2cccnc2)C1 (stereo unspecified) returned KDM4E inh inactive, Lamin A splicing inconclusive, HTT cytoprotect inactive[10 µM], HTT aggregate 22µM, ALDH1A1 inh inconclusive and HPGD block inactive.
Cc1ccc(S(=O)(=O)CCSC(=N)N)cc1 was read as KDM4E inh inactive, Lamin A splicing inconclusive and ALDH1A1 inh 0.112µM.
Screening Cc1ccc(NS(=O)(=O)c2ccc(Br)s2)cc1S(=O)(=O)N1CCOCC1 returned KDM4E inh inactive, HTT cytoprotect inactive, HTT aggregate inconclusive and ALDH1A1 inh 11.2µM.
Screening OCCOC[C@H]1O[C@H](OCCO)[C@H](OCCO)[C@@H](OCCO)[C@@H]1OCCO (tested in a mixture with another compound) returned HTT cytoprotect inactive and HTT aggregate inactive.
O=C(O)c1cc(Cl)cc(Cl)c1 was read as HTT cytoprotect inactive, ALDH1A1 inh inactive and HPGD block inactive.
CC1CCN(C(=O)CN2C(=O)c3cccc4cccc(c34)C2=O)CC1 was read as KDM4E inh inconclusive, Lamin A splicing inactive, HTT cytoprotect inactive, HTT aggregate inactive and ALDH1A1 inh inconclusive.
For CSc1ncc(C(=O)NCc2cccc(Br)c2)c(-c2ccccc2)n1 the results were Lamin A splicing inactive.
CN(C)c1nc(N/N=C/c2ccccc2O)nc(Nc2ccc(F)cc2)n1 was read as KDM4E inh 28µM, HTT cytoprotect inactive, HTT aggregate inconclusive and ALDH1A1 inh inactive.
`Cc1cccc(C)c1N(CC(=O)Nc1cccc(N(C)S(C)(=O)=O)c1)S(C)(=O)=O` gave KDM4E inh inactive, Lamin A splicing inactive, HTT cytoprotect inactive[10 µM], HTT aggregate inactive, ALDH1A1 inh 22µM and HPGD block inactive.
